The text below walks through data of the supplement of paper PMC6555819.

Test in all cases: PBM binding z-score (relative to random genomic background probes); higher = stronger binding; sequences stand for … in GC…GCGATTGACAGCGTAGAATGAAGG
In assay [1] the test system is RARb homodimer (NR concentration 270 nM). The gist of the method:
(§1)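 On custom Agilent 4×180K arrays, double-stranded probes with 34-nt variable regions carried direct-repeat seeds, single-nucleotide variants, half-site ablations or random human genomic background. Ligand-free nuclear receptor dimers were applied for 1 h, and binding was read with antibodies against each partner (one per run). Binding z-scores come from regression-normalized fluorescence, with the random background probes as reference.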

Assay [2] concerns RARg:RXRa (NR concentration 270 nM, RXRa partner concentration 90 nM). The gist of the method: as §1
The test system of assay [3] is RARg homodimer (NR concentration 270 nM). A digest of the protocol:
as §1

Assay [4] concerns RXRa DBDmut IVT, anti-RXR (DBD mutation: RXRa K156A/R161A, NR concentration 90 nM). The gist of the method: as §1
In assay [5] the test system is RXRa homodimer (NR concentration 180 nM). A digest of the protocol: as §1
Assay [6] has as its system THRa:RXRa (NR concentration 90 nM, RXRa partner concentration 90 nM). A digest of the protocol: as §1
The subject of assay [7] is THRa homodimer (NR concentration 90 nM). A digest of the protocol:
as §1

Assay [8] relates to VDR homodimer (NR concentration 270 nM). The gist of the method:
as §1

As to GCAGACAGGTGACACGCAGGTAACTCAGGGTGGC, the PBM binding z-score in assay [1] is 0.28; in assay [2] it was 0.798; in assay [3] it was 0.52; in assay [4] it was -0.855; in assay [5], 0.715; in assay [6], 0.997. For the same sequence, the PBM binding z-score is -0.377 in assay [7] and -0.397 in assay [8].
As for TCTCGGAGGACATGAAAGGTCAGAGCTCGACATC, the PBM binding z-score was determined as 4.53 in assay [1]; 4.22 in assay [2]; 4.21 in assay [3]; 1.18 in assay [4]; 3.67 in assay [5]; 3.34 in assay [6]. In addition, the PBM binding z-score was determined as 0.586 in assay [7] and 0.768 in assay [8].
Turning to CCTATTAGTTGACCATAAGGGCAACGGAAGCTCG, the PBM binding z-score amounted to 1.92 in assay [1]; 1.29 in assay [2]; 0.865 in assay [3]; 0.278 in assay [4]; 0.632 in assay [5]; 1.84 in assay [6]. Also, the PBM binding z-score in assay [7] stood at 1.47; in assay [8], 0.902.
Regarding CCTAGTTGGTGAAGGTCACACACGCTATAGGTAC, the PBM binding z-score in assay [1] worked out at 4.26; in assay [2] it was 4.01; in assay [3] it was 4.06; in assay [4] it was 1.36; in assay [5], 3.65; in assay [6], 2.89. The PBM binding z-score was determined as 1.2 in assay [7] and 2.3 in assay [8].
Consider CCTGCTAGGTCATGGTCAGCAAATCTACAGTATG, for which the PBM binding z-score in assay [1] was found to be 2.81; in assay [2] it was 4.02; in assay [3], 4.6; in assay [4], 1.74; in assay [5] it was 2.84; in assay [6], 3.09. The PBM binding z-score was determined as 1.37 in assay [7] and 0.339 in assay [8].
As for ACAGACAGGTGAGTGAAGGTAACACAGCTGGACG, the PBM binding z-score was 0.48 in assay [1]; 0.416 in assay [2]; 0.789 in assay [3]; -0.436 in assay [4]; 0.647 in assay [5]; 1.87 in assay [6]. Also, the PBM binding z-score was -0.183 in assay [7] and -0.21 in assay [8].
With CAAACTAGGTCACCGGAAGGTCAAAATCCGCATG, the PBM binding z-score in assay [1] stood at 5.17; in assay [2], 7.81; in assay [3], 7.09; in assay [4] it was 2.39; in assay [5] it was 5.88; in assay [6] it was 4.39. In addition, the figures for the PBM binding z-score in assay [7] and in assay [8] were 2.94 and 3.11, respectively.
For CCGACTGGGGCATAAGGTAACCATAAGCCAGCCC, the PBM binding z-score was 0.572 in assay [1]; 0.385 in assay [2]; 0.436 in assay [3]; -0.779 in assay [4]; 0.252 in assay [5]; 1.72 in assay [6]. For the same sequence, the PBM binding z-score is 1.34 in assay [7] and -0.312 in assay [8].
With TCTTGTAGATTAAAGGTTAAGAAAGCCGAAGCCT, the PBM binding z-score in assay [1] was determined as 1.05; in assay [2] it was 1.04; in assay [3] it was 0.588; in assay [4], 0.892; in assay [5], 1.99; in assay [6] it was 1.09. In addition, the results for the PBM binding z-score in assay [7] and in assay [8] were -0.228 and 0.123, respectively.
In the case of ACTAGCAGGCCAAGTTTGGGTGACTCAAACAAAG, the PBM binding z-score in assay [1] was 0.251; in assay [2], 0.0882; in assay [3], -0.216; in assay [4] it was -0.308; in assay [5] it was -0.222; in assay [6] it was 0.796. In addition, the figures for the PBM binding z-score in assay [7] and in assay [8] were -0.161 and -0.571, respectively.
Take TCATATAGGTAATCCAGGTGAAAGTCGGCATCTA: the PBM binding z-score in assay [1] is 0.511; in assay [2], 0.501; in assay [3], 0.455; in assay [4], 1.5; in assay [5], 0.995; in assay [6], 2.41. For the same sequence, the PBM binding z-score was found to be 1.35 in assay [7] and 0.168 in assay [8].
For the sequence CCTGCTATGTCATGGTCAGCTAATCTACAGTATG, the PBM binding z-score in assay [1] is 0.419; in assay [2], 0.518; in assay [3] it was 0.62; in assay [4] it was 0.877; in assay [5] it was 0.209; in assay [6], -0.0552. In addition, the PBM binding z-score is -0.368 in assay [7] and -0.566 in assay [8].
For the sequence TCTGCTAGGTCTGTTGGTCAGCTAACGAGCTGCC, the PBM binding z-score in assay [1] is -0.195; in assay [2] it was -0.258; in assay [3], -0.599; in assay [4], 0.00538; in assay [5], -0.403; in assay [6] it was -0.454. For the same sequence, the values for the PBM binding z-score in assay [7] and in assay [8] were -0.978 and -1.23, respectively.
For GCTAGAAGGCCATTTGGGTCACTCAATGACGGGC, the PBM binding z-score is 2.47 in assay [1]; 1.61 in assay [2]; 2.24 in assay [3]; 0.256 in assay [4]; 1.05 in assay [5]; 2.42 in assay [6]. In addition, the PBM binding z-score in assay [7] was 0.686; in assay [8], 1.05.
Regarding TTACCAAGGTGTAAGGTCGTTGATGCACGCCTTG, the PBM binding z-score in assay [1] is 0.961; in assay [2], 0.528; in assay [3] it was 0.368; in assay [4], 0.411; in assay [5] it was 1.35; in assay [6] it was 2.49. Further, the PBM binding z-score in assay [7] amounted to 1.59; in assay [8], 1.62.
